± gives the standard deviation of the averaged measurements. The full data set covers some 5,400 targets. This sample favours those with the largest changes.
Compound: Nc1nc2c(ncn2[C@@H]2O[C@H](COP(=O)(O)OP(=O)(O)OP(=O)(O)O)[C@@H](O)[C@H]2O)c(=O)[nH]1 [guanosine triphosphate]
Test: NP40-soluble protein abundance relative to vehicle (solubility fold change) (ratio); higher = more soluble protein in presence of GTP
Summary of the method: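 Values are fold changes against the detergent-processed vehicle, based on vsn-normalised intensities. Jurkat crude lysate was treated at eight concentrations from 0.1 to 10 mM (10 min at room temperature, then 3 min at 37 °C), solubilised with 0.8% NP40 and benzonase, ultracentrifuged and analysed by TMT-labelled LC-MS/MS over three independent experiments.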

UniProt Q04656, sequence (Q04656 whole entry): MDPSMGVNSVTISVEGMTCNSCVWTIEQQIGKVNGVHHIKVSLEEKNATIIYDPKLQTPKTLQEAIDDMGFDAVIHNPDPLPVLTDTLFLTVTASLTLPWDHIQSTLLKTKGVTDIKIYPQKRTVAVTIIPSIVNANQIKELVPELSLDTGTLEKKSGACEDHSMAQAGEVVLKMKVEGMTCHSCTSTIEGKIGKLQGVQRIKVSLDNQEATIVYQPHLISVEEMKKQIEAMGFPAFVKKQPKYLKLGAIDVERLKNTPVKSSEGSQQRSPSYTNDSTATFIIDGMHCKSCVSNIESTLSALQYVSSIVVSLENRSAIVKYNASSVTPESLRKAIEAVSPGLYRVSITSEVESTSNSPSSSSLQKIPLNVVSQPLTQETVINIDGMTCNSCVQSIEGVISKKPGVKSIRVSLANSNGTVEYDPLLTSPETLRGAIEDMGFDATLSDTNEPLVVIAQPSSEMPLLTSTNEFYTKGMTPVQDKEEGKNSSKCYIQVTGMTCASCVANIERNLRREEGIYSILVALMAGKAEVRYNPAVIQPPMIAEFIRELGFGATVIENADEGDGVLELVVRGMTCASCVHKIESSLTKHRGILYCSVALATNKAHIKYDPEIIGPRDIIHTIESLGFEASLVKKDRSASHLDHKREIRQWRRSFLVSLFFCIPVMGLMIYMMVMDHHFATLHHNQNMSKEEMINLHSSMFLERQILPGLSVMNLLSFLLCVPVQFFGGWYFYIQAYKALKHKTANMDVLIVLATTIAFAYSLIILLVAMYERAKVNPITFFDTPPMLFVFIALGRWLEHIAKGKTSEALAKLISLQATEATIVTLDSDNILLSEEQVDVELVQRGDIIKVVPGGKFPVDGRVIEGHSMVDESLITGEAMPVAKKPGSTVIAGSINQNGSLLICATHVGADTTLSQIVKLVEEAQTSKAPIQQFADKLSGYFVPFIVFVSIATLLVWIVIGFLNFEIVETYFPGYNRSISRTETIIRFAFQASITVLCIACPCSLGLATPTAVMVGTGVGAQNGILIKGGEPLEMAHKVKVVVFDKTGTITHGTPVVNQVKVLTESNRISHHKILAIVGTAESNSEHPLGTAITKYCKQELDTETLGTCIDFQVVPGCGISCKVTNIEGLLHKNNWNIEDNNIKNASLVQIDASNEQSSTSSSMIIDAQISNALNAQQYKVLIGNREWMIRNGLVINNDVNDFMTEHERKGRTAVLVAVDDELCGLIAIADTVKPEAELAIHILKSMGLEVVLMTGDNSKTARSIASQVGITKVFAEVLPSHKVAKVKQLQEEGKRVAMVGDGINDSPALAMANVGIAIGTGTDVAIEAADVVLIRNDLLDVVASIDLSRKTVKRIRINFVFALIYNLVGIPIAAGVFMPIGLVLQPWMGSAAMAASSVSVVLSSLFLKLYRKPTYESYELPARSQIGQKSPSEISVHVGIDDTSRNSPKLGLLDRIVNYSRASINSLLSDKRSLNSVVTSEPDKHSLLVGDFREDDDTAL
UniProt Q6ZNB6, sequence (Q6ZNB6 whole entry): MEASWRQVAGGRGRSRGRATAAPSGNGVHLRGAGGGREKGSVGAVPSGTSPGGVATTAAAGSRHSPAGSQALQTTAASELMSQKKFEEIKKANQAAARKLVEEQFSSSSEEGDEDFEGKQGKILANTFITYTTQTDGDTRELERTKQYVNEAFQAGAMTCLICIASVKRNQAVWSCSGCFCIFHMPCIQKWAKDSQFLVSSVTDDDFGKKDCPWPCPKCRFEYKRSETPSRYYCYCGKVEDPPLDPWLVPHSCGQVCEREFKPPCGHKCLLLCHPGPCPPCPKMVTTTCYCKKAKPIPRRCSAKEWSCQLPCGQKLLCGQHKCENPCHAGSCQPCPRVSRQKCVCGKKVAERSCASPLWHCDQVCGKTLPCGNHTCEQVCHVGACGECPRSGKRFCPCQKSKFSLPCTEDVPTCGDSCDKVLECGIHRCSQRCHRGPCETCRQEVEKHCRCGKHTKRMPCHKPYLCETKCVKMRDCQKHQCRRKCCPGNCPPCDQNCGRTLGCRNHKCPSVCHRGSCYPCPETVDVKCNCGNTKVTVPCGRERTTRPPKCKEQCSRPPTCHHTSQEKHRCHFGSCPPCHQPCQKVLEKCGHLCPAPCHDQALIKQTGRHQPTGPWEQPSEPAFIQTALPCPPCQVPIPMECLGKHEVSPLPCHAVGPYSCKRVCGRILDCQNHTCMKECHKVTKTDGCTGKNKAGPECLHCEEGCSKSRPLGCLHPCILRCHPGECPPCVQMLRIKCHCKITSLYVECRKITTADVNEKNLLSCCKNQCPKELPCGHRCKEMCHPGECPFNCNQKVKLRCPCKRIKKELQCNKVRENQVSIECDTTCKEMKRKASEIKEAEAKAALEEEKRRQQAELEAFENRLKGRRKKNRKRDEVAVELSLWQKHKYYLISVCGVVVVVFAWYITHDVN
UniProt Q8WUM4, sequence (Q8WUM4 whole entry): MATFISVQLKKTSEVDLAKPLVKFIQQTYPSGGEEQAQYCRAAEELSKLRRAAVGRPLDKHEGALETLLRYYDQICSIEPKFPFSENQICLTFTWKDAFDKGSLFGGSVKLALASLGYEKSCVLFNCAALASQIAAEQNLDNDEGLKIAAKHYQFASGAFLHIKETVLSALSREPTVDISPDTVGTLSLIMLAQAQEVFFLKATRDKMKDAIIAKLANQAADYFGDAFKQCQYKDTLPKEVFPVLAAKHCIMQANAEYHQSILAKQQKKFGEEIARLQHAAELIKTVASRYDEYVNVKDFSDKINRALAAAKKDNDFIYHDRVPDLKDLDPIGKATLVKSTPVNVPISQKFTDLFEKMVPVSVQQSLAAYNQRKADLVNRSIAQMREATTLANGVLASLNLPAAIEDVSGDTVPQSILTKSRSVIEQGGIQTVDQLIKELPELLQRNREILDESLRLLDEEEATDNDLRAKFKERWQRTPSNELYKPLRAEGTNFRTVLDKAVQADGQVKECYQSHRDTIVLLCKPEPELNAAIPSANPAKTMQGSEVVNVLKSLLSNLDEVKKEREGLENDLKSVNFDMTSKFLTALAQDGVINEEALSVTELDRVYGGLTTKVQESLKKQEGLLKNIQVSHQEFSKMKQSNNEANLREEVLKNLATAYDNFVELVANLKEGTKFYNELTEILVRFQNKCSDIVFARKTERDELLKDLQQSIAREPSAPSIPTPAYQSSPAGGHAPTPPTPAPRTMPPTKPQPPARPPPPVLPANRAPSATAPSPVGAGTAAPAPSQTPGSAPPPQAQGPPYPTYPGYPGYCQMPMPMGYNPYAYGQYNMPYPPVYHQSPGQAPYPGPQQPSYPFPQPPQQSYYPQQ
UniProt Q13325, sequence (Q13325 whole entry): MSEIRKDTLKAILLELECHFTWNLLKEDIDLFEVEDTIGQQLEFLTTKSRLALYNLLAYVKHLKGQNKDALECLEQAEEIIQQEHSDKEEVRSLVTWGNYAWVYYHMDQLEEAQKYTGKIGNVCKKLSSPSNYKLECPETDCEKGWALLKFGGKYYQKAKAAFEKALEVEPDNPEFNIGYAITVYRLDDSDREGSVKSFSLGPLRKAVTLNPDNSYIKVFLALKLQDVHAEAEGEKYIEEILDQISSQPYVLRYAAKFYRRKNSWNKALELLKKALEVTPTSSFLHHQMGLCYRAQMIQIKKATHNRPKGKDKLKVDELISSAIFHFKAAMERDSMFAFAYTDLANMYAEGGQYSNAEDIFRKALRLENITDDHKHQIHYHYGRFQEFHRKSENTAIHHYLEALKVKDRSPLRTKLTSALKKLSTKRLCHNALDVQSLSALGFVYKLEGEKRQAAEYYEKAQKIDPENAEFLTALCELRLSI
UniProt Q86SZ2, sequence (Q86SZ2 whole entry): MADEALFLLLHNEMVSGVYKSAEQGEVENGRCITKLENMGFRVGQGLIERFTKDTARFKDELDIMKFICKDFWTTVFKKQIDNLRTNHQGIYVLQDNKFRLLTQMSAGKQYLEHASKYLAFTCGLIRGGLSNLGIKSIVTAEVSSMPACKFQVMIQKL
UniProt Q7Z7K6, sequence (Q7Z7K6 whole entry): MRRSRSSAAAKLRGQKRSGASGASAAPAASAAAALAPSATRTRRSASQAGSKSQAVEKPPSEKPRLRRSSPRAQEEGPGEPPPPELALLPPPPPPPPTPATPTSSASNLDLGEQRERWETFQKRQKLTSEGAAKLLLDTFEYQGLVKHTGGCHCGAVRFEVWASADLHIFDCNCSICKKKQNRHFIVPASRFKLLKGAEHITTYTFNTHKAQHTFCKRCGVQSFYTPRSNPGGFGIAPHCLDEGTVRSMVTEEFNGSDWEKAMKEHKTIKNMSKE
UniProt P55072, sequence (P55072 whole entry, looked up): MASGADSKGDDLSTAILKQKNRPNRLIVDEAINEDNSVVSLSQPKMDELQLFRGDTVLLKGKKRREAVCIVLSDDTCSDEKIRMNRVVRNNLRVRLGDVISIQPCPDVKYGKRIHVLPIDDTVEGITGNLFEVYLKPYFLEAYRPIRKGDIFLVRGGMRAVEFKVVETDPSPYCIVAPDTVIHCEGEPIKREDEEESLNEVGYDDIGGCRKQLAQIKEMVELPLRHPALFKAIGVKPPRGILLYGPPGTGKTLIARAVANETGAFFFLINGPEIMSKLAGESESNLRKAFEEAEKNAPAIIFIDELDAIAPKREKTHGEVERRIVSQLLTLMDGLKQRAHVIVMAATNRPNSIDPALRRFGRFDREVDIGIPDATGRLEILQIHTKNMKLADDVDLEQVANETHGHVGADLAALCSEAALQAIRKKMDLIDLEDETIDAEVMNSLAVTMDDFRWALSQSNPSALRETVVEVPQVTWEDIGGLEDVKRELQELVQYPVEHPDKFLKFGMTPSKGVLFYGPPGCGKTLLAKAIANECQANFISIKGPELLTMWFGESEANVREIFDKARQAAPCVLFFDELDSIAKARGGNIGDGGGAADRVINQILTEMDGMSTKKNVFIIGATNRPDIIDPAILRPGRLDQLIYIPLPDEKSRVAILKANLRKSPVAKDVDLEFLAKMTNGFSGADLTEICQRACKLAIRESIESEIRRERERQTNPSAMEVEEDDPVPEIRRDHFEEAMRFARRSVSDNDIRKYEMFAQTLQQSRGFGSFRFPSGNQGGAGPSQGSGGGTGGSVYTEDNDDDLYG

Target	NP40-soluble protein abundance (concentration: 0.1mM)	NP40-soluble protein abundance (concentration: 0.5mM)	NP40-soluble protein abundance (concentration: 1mM)	NP40-soluble protein abundance (concentration: 2mM)	NP40-soluble protein abundance (concentration: 4mM)	NP40-soluble protein abundance (concentration: 6mM)	NP40-soluble protein abundance (concentration: 8mM)	NP40-soluble protein abundance (concentration: 10mM)
UniProt P55072	0.982 ± 0.03	1.05 ± 0.064	0.999 ± 0.073	1.02 ± 0.12	1.03 ± 0.11	1.03 ± 0.14	1 ± 0.1	1 ± 0.11
FKBP3 (UniProt Q00688)	0.911 ± 0.048	0.906 ± 0.066	0.943 ± 0.073	0.906 ± 0.081	0.902 ± 0.081	0.905 ± 0.082	0.925 ± 0.077	0.943 ± 0.09
AARS2 (UniProt Q5JTZ9)	1.13 ± 0.043	1.02 ± 0.046	0.989 ± 0.052	0.998 ± 0.059	0.98 ± 0.06	0.948 ± 0.04	0.925 ± 0.03	0.925 ± 0.045
UniProt Q14156|Q14156-3	1.13 ± 0.049	1.105 ± 0.011	1.09 ± 0.11	1.1 ± 0.021	1.21 ± 0.11	1.1 ± 0.16	1.0338 ± 0.00078	1.01 ± 0.013
UniProt Q13325|Q13325-2	1.06 ± 0.044	1.05 ± 0.061	0.989 ± 0.057	0.978 ± 0.05	0.952 ± 0.086	0.927 ± 0.049	0.906 ± 0.077	0.888 ± 0.13
UniProt Q04656|Q04656-2|Q04656-3|Q04656-5	1.01 ± 0.13	1.01 ± 0.059	0.971 ± 0.096	1.01 ± 0.079	0.951 ± 0.052	1.02 ± 0.015	0.972 ± 0.11	0.924 ± 0.087
NFXL1 (UniProt Q6ZNB6)	1.04 ± 0.079	1.09 ± 0.1	1.05 ± 0.091	1.11 ± 0.067	1.13 ± 0.12	1.16 ± 0.13	1.12 ± 0.12	1.15 ± 0.11
PDCD6IP (UniProt Q8WUM4)	0.945 ± 0.046	0.957 ± 0.053	0.943 ± 0.061	0.889 ± 0.075	0.873 ± 0.084	0.895 ± 0.064	0.904 ± 0.053	0.883 ± 0.07
UniProt Q14789|Q14789-2	1 ± 0.019	0.984 ± 0.041	1.02 ± 0.022	0.989 ± 0.049	0.993 ± 0.026	1 ± 0.035	1.02 ± 0.046	1.01 ± 0.051
TRAPPC6B (UniProt Q86SZ2)	1.06 ± 0.015	0.988 ± 0.077	0.954 ± 0.058	0.997 ± 0.092	0.999 ± 0.049	0.963 ± 0.088	0.885 ± 0.017	0.958 ± 0.065
SLC44A1 (UniProt Q8WWI5)	0.943 ± 0.066	0.931 ± 0.078	0.926 ± 0.061	0.894 ± 0.093	0.934 ± 0.07	0.879 ± 0.1	0.899 ± 0.1	0.938 ± 0.08
UniProt Q7Z7K6|Q7Z7K6-3	1.09 ± 0.035	1.08 ± 0.071	1.16 ± 0.013	1.37 ± 0.071	1.69 ± 0.2	2.01 ± 0.27	2.24 ± 0.32	3.21 ± 0.43
UniProt P62805	0.891 ± 0.063	0.855 ± 0.058	0.972 ± 0.027	0.963 ± 0.053	1.08 ± 0.048	1.22 ± 0.054	1.2 ± 0.067	1.76 ± 0.14
BOLA3 (UniProt Q53S33)	0.893 ± 0.02	0.843 ± 0.047	0.962 ± 0.065	0.982 ± 0.03	0.953 ± 0.022	0.966 ± 0.061	0.925 ± 0.09	1.01 ± 0.042
ANKRD11 (UniProt Q6UB99)	1.01 ± 0.024	1.01 ± 0.092	1.1 ± 0.027	1.1 ± 0.06	1.1 ± 0.041	1.08 ± 0.042	1.18 ± 0.073	1.17 ± 0.073
